Bioassay records from PubChem.
In the library only some 6.8% were active in any assay of this set; here they are far more common.
HCV NS3h FP: blocks HCV NS3 helicase binding to DNA. NS3h Cy5-dT15 DNA binding, fluorescence polarization. inhibition, % at 100 µM. actives 1.6% (n = 16,000);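 active = inhibition above the average over every tested compound plus 3 SD, cut at about 40% in these data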
Cy5 interf NS3h: counter-screen for HCV NS3 helicase inhibitors: fluorescence interference. AID 720488. actives 6% (n = 16,000). fluorescence interference ratio at 100 µM. Cy5-dT15 DNA with NS3h; actives lie on both sides; signal over control mean, under 1 quenches;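 active = compound fluorescence over control fluorescence at most 0.8, a quencher, or at least a set upper limit, an enhancer; inactive = ratio between 0.8 and the set upper limit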
HCV NS3h conf: confirmation of hepatitis C virus NS3 helicase inhibitors; shares compounds with HCV NS3h FP; NS3h binding to Cy5-dT15 DNA, fluorescence polarization; inhibition, % at 100 µM; actives 20% (n = 240);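 active = percent inhibition of 50% or more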
SSB-DNA FP CB: disrupts E. coli SSB binding to DNA in counter-screen. shares compounds with HCV NS3h FP. E. coli SSB binding Cy5-dT15, fluorescence polarization. inhibition, % at 100 µM. actives 40% (n = 240). AID 720486;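 active = inhibition of at least 50%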;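 also: displacers lower Cy5 polarization so higher inhibition means more SSB displaced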
Target sequence (P0AGE0 whole entry, looked up): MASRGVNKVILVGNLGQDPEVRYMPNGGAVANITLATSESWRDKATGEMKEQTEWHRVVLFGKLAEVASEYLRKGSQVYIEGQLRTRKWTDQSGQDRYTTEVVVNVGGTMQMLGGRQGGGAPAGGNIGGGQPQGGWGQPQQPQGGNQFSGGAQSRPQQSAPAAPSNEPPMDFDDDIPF
Cy5 SSB fluor CB: enhances or quenches Cy5-DNA fluorescence with E. coli SSB; shares compounds with HCV NS3h FP; Cy5-dT15/E. coli SSB fluorescence interference; actives lie on both sides; fluorescence interference ratio at 100 µM; actives 8% (n = 240); AID 720487;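 active = fluorescence interference ratio at or above 1.2, signal boosting, or at or below 0.8, signal quenching; inactive = ratio between 0.8 and 1.2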
Cy5 interf conf: Cy5 fluorescence interference, confirmation counter-screen; shares compounds with HCV NS3h FP; Cy5-dT15 DNA/NS3h fluorescence interference counterscreen; fluorescence interference ratio at 100 µM, hits read low; actives 44% (n = 240); AID 720489;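 active = fluorescence interference ratio at or below 0.8 quencher or at or above a set limitenhancer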
A number is an active result; – = inactive; · = no result given.

SMILES | HCV NS3h FP | Cy5 interf NS3h | HCV NS3h conf | SSB-DNA FP CB | Cy5 SSB fluor CB | Cy5 interf conf
COC(=O)C(CC(C(=O)OC)C(=O)OC)C(=O)OC | – | – | · | · | · | ·
O=C(NCC(c1ccccc1)c1ccccc1)Nc1cccc(Cl)c1 | – | – | · | · | · | ·
O=C1C=CC(=O)N1c1ccc(OC(F)F)cc1 | 46 | – | – | – | – | –
Cc1cc(C)cc(N2C(=O)NC(=O)/C(=C\c3ccc(O)c(Br)c3)C2=O)c1 | – | – | – | – | – | 0.75
COc1cccc(/C=C2/SC(N)=NC2=O)c1 | 53 | 1.3 | – | – | – | –
O=C(c1ccc(Cl)c([N+](=O)[O-])c1)N1CCC(Cc2ccccc2)CC1 | – | – | · | · | · | ·
O=C(Nc1cc(Cl)cc(Cl)c1)C(c1ccccc1)c1ccccc1 | – | – | · | · | · | ·
COc1ccc2nc(NC(=O)COc3ccc(Cl)cc3)sc2c1 | – | – | · | · | · | ·
COc1ccc(C2CC(C(F)(F)F)n3ncc(C(=O)Nc4cc(Cl)ccc4O)c3N2)cc1OC (centres undefined) | – | – | · | · | · | ·
O=C(N/N=C\c1ccc(Cl)cc1)c1ccc(O)cc1 | – | – | · | · | · | ·
O=C(c1cc(Cl)ccc1Cl)N1CCOCC1 | – | – | · | · | · | ·
O=C(Cc1ccccc1)Nc1ccc(NC(=O)c2ccccc2)c(Br)c1 | – | – | · | · | · | ·
Cc1ccccc1NC(=O)CSc1ccccc1 | – | – | · | · | · | ·
CS(=O)(=O)N1CCN(Cc2ccc(Cl)cc2)CC1 | – | – | · | · | · | ·
O=C1NC(=O)N(c2ccccc2)C(=O)/C1=C\c1ccc(-c2cccc(C(=O)O)c2)o1 | 51 | – | – | 53 | – | –
O=C(O)CCn1c(O)c(C2=c3cc([N+](=O)[O-])ccc3=NC2=O)sc1=S | – | – | – | – | – | 0.77
O=C1NN(c2ccccc2)C(=O)/C1=C/c1ccc(OCCOc2ccccc2)cc1 | – | – | · | · | · | ·
O=C1NN(c2ccc(F)c(Cl)c2)C(=O)/C1=C\c1ccc(-c2cccc(C(=O)O)c2)o1 | 43 | 0.8 | – | – | – | –
O=C(Nc1cc(Cl)cc(Cl)c1)c1ccc2c(c1)OCCO2 | – | – | · | · | · | ·
CCN(CC)c1ccc(/C=C2/C(=O)NC(=O)N(c3ccccc3)C2=O)cc1 | 86 | 3.2 | – | – | 1.6 | 1.8
C/C(=N/NC(=O)/C(=C\c1ccc2c(c1)OCO2)NC(=O)c1ccccc1)c1ccc(F)cc1 | – | – | · | · | · | ·
C=CCOc1c(Br)cc(/C=C2\C(=O)NC(=O)N(c3ccc(Cl)cc3)C2=O)cc1OC | – | – | · | · | · | ·
O=C1N=c2ccc([N+](=O)[O-])cc2=C1c1sc(NS(=O)(=O)c2ccccc2)nc1O | 41 | – | – | 101 | – | 0.75
COC(=O)c1cccc(N2C(=O)C=CC2=O)c1 | 46 | – | – | – | – | 0.73
O=C1NN(c2ccc(Cl)cc2)C(=O)/C1=C\c1ccc(-c2ccc(Cl)c(C(=O)O)c2)o1 | 52 | 0.8 | – | – | – | –
SMILES | HCV NS3h FP | Cy5 interf NS3h | HCV NS3h conf | SSB-DNA FP CB | Cy5 SSB fluor CB | Cy5 interf conf
COc1ccccc1N1C(=O)NC(=O)C(=Cc2cc(OC)c(O)c([N+](=O)[O-])c2)C1=O | – | – | · | · | · | ·
COC(=O)c1c(NC(=O)COc2ccc(C)cc2Br)sc2c1C(C(=O)OC)CC2 (centres undefined) | – | – | · | · | · | ·
O=C1NC(=O)N(c2ccc(Cl)cc2)C(=O)/C1=C/c1cc(Br)c(O)c([N+](=O)[O-])c1 | – | – | – | 76 | – | –
CCN(CC)CCNC(=O)c1ccc(NC(=S)NC(=O)c2cccnc2)cc1 | 63 | 0.72 | – | – | 0.77 | –
O=C1N=c2ccccc2=C1N=Nc1nc(O)c(-c2c(O)[nH]c3ccccc23)s1 | 124 | 0.4 | – | – | 0.76 | 0.73
COc1ccc(Oc2ccc(N)cc2)cc1 | – | – | · | · | · | ·
CCOc1ccc(S(=O)(=O)N2CCOCC2)cc1 | – | – | · | · | · | ·
COC(=O)c1cc(C(=O)NCc2ccc(OC)cc2)cc([N+](=O)[O-])c1 | – | – | · | · | · | ·
O=C(Nc1ccccc1)Nc1nnc(-c2ccccc2)s1 | – | – | · | · | · | ·
O=C1NC(=S)S/C1=C/c1ccc(-c2cccc(C(=O)O)c2)o1 | 67 | – | 62 | 99 | – | 0.79
COc1cc(CN2CCN(Cc3ccccc3C)CC2)c([N+](=O)[O-])cc1OC | – | – | · | · | · | ·
COc1ccccc1/C=C1\C=C(c2ccc(Cl)cc2)OC1=O | – | – | · | · | · | ·
CCCNC(=O)/C=C/c1ccc2c(c1)OCO2 | – | – | · | · | · | ·
O=C(c1ccccc1F)N1CCN(c2ccc([N+](=O)[O-])cc2C(F)(F)F)CC1 | – | – | · | · | · | ·
CCOC(=O)c1c(NC(=O)Cc2cccs2)sc(C(=O)Nc2cc(C(F)(F)F)ccc2Cl)c1C | – | – | · | · | · | ·
N#CC1=C(S)NC(=O)C(C#N)C12CCCCC2 (centres undefined) | 44 | – | – | – | – | –
